Unmarked numbers belong to inactive results. Results filed as inconclusive are left out. Active and inactive are the calls of the source. Unless noted, calls follow the shape of the dose curve; as a rule, active = well fitted curve in the direction sought with a large enough effect in the repeat runs; inconclusive = weak or mixed curves; inactive = no such curve, though single readings can be large; an effect the other way counts as inactive or inconclusive.

The nature of experiment [1]: qHTS assay to identify small molecule HDAC inhibitors (AID 1259364). Also: potency is read from the fitted curve at half-maximal effect.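 Also: wild-type HCT-116 cells with endogenous class I/II HDAC activity; nearly all actives have a fitted effect of over 45% in size.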 The method in brief: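 After a 2 hr compound incubation (37C, 5% CO2), HCT-116 cells seeded at 1,500/well the day before received HDAC-Glo reagent; signal read as luminescence after 30 min at room temperature.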
The nature of experiment [2]: qHTS assay to identify small molecule HDAC inhibitors - cell viability counter screen (AID 1259365). Also: series mostly up to about 92 µM; nearly all actives have a fitted effect of over 50% in size. In short, it runs like this:
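HCT-116 wild-type, overnight attachment; 2hr drug exposure, 37C; CellTiter-Glo luminescent ATP readout after 30min RT.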
(In general: In qHTS, concentration-response curves come from the screen itself.)

Experiment [3] can be described thus: qHTS assay to identify small molecule agonists of the sonic hedgehog signaling (Shh) pathway - cell viability counter screen (AID 1259366). Also: nearly all actives have a fitted effect of over 50% in size. The method in brief:
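Compounds in DMSO were pin-transferred onto 3T3 Gli1-Luc cells that had settled 4hr; plates then stood 24hr at 37C and 5% CO2. One hour before the end, CellTiter-Fluor was added and fluorescence recorded.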

A short description of experiment [4]: qHTS assay to identify small molecule agonists of the sonic hedgehog signaling (Shh) pathway (AID 1259368; calls by dose curve;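 also: NIH/3T3-derived 3T3Gli1-Luc cells carrying a stable Gli1-driven firefly luciferase reporter; series mostly up to about 92 µM; nearly all actives have a fitted effect of over 15% in size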). The method in brief:
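Stable NIH/3T3 Gli1-Luc reporter clone; 24 hr cpd exposure after a 4 hr settling period; luminescence endpoint.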

A short description of experiment [5]: qHTS assay to identify small molecule antagonists of the sonic hedgehog signaling (Shh) pathway (AID 1259369; calls by dose curve; also: nearly all actives have a fitted effect of over 45% in size). In short, it runs like this: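 Gli1 transcriptional reporter (firefly Luc) in NIH/3T3 background, conditioned-medium activated. 24hr exposure, luminescence endpoint.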
A short description of experiment [6]: qHTS assay to identify small molecule agonists of the androgen receptor (AR) signaling pathway in the presence of an antagonist - cell viability counter screen (AID 1259379).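 Also: MDA-kb2 human breast cancer cells carrying an MMTV luciferase reporter; series mostly up to about 92 µM; nearly all actives have a fitted effect of over 25% in size.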 In short, it runs like this:
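Counter screen for cell viability run in parallel with the AR agonist-mode luciferase assay. MDA-kb2 cells were co-treated with nilutamide (3.0uM final) and compounds, then incubated 16 hr at 37C, and CellTiter-Fluor fluorescence was measured.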

Experiment [7] can be described thus: qHTS assay to identify small molecule agonists of the estrogen receptor beta (ER-beta) signaling pathway - cell viability counter screen (AID 1259380). Also: nearly all actives have a fitted effect of over 30% in size. The method in brief:
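In this qHTS counter screen, HEK293T cells carrying an ER-beta/UAS beta-lactamase reporter, grown in 2% charcoal-stripped FBS, received compound for 16 hr; ATP-based CellTiter-Glo luminescence was then read after 30 min at room temperature.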

Experiment [8] in a line: qHTS assay to identify small molecule antagonists of the estrogen receptor beta (ER-beta) signaling pathway - cell viability counter screen (AID 1259382). Also: series mostly up to about 92 µM; nearly all actives have a fitted effect of over 55% in size. In short, it runs like this: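 HEK293T ER-beta-UAS-bla, 2% charcoal-stripped FBS; compounds + 1nM E2 16 hr 37C; CellTiter-Glo luminescence, 30 min RT.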
The target of experiment [9] is Estrogen receptor (Homo sapiens) (UniProt P03372). Description: qHTS assay to identify small molecule agonists of the estrogen receptor alpha (ER-alpha) signaling pathway in the presence of an antagonist (AID 1259383; calls by dose curve; also: top concentration of the series differs between compounds; nearly all actives have a fitted effect of over 15% in size). In short, it runs like this: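 ER-alpha agonism measured under antagonist challenge: 10.0nM ICI-182,780 (final) plus compound, 15 concentrations, 22hr, VM7Luc4E2 ERE-luciferase cells. Read by luminescence.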

Experiment [10] is described as follows: qHTS assay to identify small molecule agonists or antagonists of the thyroid stimulating hormone receptor (TSHR) signaling pathway - wild type cell line counter screen (AID 1259384; calls by dose curve). The method in brief:
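Wild-type Hek293 cells, 800/well, 18 h at 37C, then compound with Ro20-1724 for 30 min RT. cAMP by HTRF (cAMP-d2/anti-cAMP cryptate), 1 h RT, fluorescence read. 15 concentrations, triplicates.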

The target in experiment [11] is Thyrotropin receptor (Homo sapiens) (UniProt P16473). Description: qHTS assay to identify small molecule antagonists of the thyroid stimulating hormone receptor (TSHR) signaling pathway (AID 1259385; calls by dose curve; also: nearly all actives have a fitted effect of over 20% in size). In short, it runs like this: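 TSHR-HEK293 cells (800/well) plated 18 h, then compounds with Ro20-1724 and TSH at 1.5 ng/mL final, 30 min at room temperature. cAMP quantified by HTRF (cAMP-d2/anti-cAMP-cryptate, 1 h); 15 concentrations in triplicate.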

A short description of experiment [12]: qHTS assay to identify small molecule agonists of the estrogen receptor alpha (ER-alpha) signaling pathway in the presence of an antagonist - cell viability counter screen (AID 1259386).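 Also: series mostly up to about 92 µM; cells exposed to compounds for 22 h at 37 °C before the viability read; nearly all actives have a fitted effect of over 30% in size.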 The method in brief:
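Steps: 5-day stripped-FBS culture; seed and incubate 24hr; add ICI-182,780 (10.0nM final); pin 15-point compound titration; incubate 22hr at 37C; add CellTiter-Fluor at 21hr; read fluorescence.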

The target in experiment [13] is Progesterone receptor (Homo sapiens) (UniProt P06401). Description: qHTS assay to identify small molecule agonists of the progesterone receptor (PR) signaling pathway (AID 1346784; calls by dose curve; also: nearly all actives have a fitted effect of over 30% in size). In short, it runs like this:
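Fluorescence from LiveBLAzer B/G FRET substrate cleavage (2 hr, RT) reported PR activation in PR-UAS-bla HEK 293T cells treated 16 hr at 37C/5% CO2 with compounds; medium contained 2% charcoal-stripped FBS.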

Experiment [14] shares this target. Description: qHTS assay to identify small molecule antagonists of the progesterone receptor (PR) signaling pathway (AID 1346795; active = well fitted inhibition curve with a large enough effect in the signal ratio in the repeat runs, not every such curve was filed as active; the % refers to the signal ratio). The method in brief: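 Fluorescence intensity measured 2 hr after adding beta-lactamase FRET substrate to PR-UAS-bla HEK293T cells that had been co-treated 16 hr with compound and 1 nM R5020 (final concentration) in 2% charcoal-stripped FBS.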

Experiment [15] is described as follows: qHTS assay to identify small molecule antagonists of the progesterone receptor (PR) signaling pathway - cell viability counter screen (AID 1346798). Also: series mostly up to about 92 µM; nearly all actives have a fitted effect of over 50% in size. The method in brief: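 CellTiter-Glo luminescence; PR-UAS-bla HEK293T, 3,000 cells/well; compound + R5020, 16 hr, 37C/5% CO2; 30 min RT before read.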
The nature of experiment [16]: qHTS assay to identify small molecule agonists of the progesterone receptor (PR) signaling pathway - cell viability counter screen (AID 1346799; calls by dose curve; also: nearly all actives have a fitted effect of over 45% in size). In short, it runs like this: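 In parallel with the beta-lactamase readout, cytotoxicity toward PR-UAS-bla HEK293T cells was measured by CellTiter-Glo luminescence following 16 hr compound incubation in 2% charcoal-stripped FBS medium.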

Experiment [17] in a line: qHTS assay to identify small molecule antagonists of the sonic hedgehog signaling (Shh) pathway - cell viability counter screen (AID 1259367). Also: nearly all actives have a fitted effect of over 55% in size. In short, it runs like this:
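Fluorescence read-out (CellTiter-Fluor, 1 hr at 37C) taken after 23 hr compound treatment of 3T3 Gli1-Luc cells stimulated with conditioned medium. Cells were seeded at 2,000 per well and pre-incubated 4 hr.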

In experiment [18] the target is Estrogen receptor beta (Homo sapiens) (UniProt Q92731). Nature of the experiment: qHTS assay to identify small molecule agonists of the estrogen receptor beta (ER-beta) signaling pathway (AID 1259377; active = well fitted activation curve with a large enough effect in the signal ratio in the repeat runs, not every such curve was filed as active; the % refers to the signal ratio). In short, it runs like this:
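qHTS in ER-beta-UAS-bla HEK293T cells: 6 hr settling, then 16 hr compound at 37C, then LiveBLAzer substrate 2 h at RT before fluorescence reading.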

Experiment [19] has the same target. Description: qHTS assay to identify small molecule antagonists of the estrogen receptor beta (ER-beta) signaling pathway (AID 1259378; active = well fitted inhibition curve with a large enough effect in the signal ratio in the repeat runs, not every such curve was filed as active; the % refers to the signal ratio). In short, it runs like this:
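ER-beta-UAS-bla HEK293T cells in 2% charcoal-stripped FBS medium treated with compound plus 1nM final 17-beta-estradiol for 16 hr at 37C. Beta-lactamase reporter read by FRET substrate fluorescence after 2 hours at room temperature.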

The target of experiment [20] is Androgen receptor (Homo sapiens) (UniProt P10275). Description: qHTS assay to identify small molecule agonists of the androgen receptor (AR) signaling pathway in the presence of an antagonist (AID 1259381; calls by dose curve; also: nearly all actives have a fitted effect of over 15% in size). In short, it runs like this: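 AR antagonist background: nilutamide 3.0uM final. Cell line: MDA-kb2, MMTV-driven luciferase, responsive to both AR and GR. Exposure 16hr, 37C, no CO2; ONE-Glo luminescence.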
Chain of Androgen receptor (Homo sapiens) (P10275 whole entry, looked up): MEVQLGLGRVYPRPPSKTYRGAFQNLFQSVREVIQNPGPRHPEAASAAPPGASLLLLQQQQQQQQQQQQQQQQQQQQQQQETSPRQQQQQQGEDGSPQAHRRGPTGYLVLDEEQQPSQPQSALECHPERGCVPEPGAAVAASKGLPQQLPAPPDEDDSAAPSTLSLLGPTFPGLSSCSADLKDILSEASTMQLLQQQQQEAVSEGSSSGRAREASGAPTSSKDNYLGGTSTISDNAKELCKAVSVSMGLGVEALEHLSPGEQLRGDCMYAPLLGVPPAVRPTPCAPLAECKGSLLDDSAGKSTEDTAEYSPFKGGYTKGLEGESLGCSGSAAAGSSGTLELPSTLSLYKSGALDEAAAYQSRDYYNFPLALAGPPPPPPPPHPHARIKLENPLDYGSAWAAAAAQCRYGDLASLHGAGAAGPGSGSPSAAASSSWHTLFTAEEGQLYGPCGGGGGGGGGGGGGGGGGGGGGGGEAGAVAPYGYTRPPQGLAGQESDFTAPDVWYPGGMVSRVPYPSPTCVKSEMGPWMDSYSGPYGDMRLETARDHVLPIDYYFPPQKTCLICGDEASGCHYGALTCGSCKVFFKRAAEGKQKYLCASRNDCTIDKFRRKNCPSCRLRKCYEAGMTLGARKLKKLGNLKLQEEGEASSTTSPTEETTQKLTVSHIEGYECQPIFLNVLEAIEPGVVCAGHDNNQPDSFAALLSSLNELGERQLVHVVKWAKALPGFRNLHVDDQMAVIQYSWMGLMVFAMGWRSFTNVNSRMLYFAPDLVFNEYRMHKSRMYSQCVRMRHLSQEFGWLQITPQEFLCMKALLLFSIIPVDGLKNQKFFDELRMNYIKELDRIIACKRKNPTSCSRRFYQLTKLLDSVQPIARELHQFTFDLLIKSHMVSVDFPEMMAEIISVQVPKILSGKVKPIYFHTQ

Chain of Estrogen receptor (Homo sapiens) (P03372 whole entry, looked up): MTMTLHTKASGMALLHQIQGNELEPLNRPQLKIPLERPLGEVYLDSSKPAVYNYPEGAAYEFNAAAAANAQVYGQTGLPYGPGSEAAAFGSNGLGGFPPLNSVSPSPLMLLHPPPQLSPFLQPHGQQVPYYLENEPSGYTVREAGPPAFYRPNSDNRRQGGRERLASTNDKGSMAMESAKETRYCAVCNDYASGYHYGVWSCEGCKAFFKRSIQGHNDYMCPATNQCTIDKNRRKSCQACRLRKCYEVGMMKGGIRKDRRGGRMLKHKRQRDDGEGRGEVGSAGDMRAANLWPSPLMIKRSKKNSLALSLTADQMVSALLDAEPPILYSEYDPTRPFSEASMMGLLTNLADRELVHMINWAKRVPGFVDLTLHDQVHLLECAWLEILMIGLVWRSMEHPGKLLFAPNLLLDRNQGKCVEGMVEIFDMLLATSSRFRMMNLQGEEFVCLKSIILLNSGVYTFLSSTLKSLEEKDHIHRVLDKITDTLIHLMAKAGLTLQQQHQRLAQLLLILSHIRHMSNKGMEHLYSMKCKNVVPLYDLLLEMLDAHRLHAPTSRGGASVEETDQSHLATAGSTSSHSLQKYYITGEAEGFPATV
Chain of Estrogen receptor beta (Homo sapiens) (Q92731 whole entry, looked up): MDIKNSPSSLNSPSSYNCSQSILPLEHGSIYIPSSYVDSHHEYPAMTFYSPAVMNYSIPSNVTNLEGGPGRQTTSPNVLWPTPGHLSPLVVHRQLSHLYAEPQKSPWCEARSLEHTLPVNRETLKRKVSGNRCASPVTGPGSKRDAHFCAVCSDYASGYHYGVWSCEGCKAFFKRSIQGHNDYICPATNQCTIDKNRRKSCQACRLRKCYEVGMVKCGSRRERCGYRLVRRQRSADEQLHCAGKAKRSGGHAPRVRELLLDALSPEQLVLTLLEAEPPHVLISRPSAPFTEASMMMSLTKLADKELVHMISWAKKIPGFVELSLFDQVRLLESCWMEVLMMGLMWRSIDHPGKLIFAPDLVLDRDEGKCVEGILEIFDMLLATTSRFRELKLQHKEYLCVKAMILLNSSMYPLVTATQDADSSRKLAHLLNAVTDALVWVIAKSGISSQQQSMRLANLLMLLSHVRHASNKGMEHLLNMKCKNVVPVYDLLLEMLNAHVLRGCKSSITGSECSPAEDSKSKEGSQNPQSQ
Chain of Progesterone receptor (Homo sapiens) (P06401 whole entry, looked up): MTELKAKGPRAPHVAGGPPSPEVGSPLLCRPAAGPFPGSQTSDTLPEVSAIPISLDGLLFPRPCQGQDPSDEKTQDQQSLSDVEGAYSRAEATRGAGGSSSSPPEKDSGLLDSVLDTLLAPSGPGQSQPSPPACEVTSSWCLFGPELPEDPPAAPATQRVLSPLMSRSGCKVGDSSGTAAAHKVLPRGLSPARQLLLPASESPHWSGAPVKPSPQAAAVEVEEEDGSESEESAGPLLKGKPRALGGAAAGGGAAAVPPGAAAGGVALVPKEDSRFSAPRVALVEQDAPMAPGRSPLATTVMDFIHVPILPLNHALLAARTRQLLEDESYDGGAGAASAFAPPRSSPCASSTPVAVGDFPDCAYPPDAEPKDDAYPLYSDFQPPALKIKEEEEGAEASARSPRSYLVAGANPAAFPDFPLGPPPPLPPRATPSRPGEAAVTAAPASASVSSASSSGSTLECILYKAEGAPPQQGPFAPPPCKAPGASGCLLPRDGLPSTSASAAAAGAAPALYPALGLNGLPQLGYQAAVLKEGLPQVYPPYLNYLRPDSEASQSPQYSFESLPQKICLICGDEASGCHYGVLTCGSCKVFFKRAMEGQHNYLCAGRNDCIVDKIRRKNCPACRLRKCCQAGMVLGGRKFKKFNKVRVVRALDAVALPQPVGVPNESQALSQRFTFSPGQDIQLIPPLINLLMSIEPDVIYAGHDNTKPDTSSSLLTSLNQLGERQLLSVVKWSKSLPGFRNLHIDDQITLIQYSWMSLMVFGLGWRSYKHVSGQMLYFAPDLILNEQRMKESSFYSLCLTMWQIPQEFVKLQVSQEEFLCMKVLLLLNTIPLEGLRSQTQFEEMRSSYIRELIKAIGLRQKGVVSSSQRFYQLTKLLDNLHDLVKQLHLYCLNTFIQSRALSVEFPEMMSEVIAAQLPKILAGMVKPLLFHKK
Chain of Thyrotropin receptor (Homo sapiens) (P16473 whole entry, looked up): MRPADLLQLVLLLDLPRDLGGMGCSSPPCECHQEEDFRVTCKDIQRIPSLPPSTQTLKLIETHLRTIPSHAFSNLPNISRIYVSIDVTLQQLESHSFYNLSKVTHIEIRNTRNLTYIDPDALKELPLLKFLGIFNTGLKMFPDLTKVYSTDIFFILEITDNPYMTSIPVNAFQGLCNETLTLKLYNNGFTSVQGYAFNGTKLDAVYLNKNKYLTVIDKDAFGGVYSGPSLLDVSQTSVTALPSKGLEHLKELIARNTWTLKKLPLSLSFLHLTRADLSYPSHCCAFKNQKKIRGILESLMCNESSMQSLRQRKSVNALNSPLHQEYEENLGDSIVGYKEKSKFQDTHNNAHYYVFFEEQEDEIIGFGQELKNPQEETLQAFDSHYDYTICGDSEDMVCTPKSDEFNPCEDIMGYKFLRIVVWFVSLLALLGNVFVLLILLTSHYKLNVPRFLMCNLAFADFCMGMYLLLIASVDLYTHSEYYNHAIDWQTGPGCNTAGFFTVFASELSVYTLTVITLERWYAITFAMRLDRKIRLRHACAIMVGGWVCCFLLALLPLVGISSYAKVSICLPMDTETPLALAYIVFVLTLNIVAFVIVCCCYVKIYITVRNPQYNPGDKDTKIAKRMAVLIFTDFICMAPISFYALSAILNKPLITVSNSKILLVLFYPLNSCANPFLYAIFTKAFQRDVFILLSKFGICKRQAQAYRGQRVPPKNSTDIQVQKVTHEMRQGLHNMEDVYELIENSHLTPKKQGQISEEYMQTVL

Take `O=C(O)[C@H](O)c1ccccc1`: the Potency result in [1], in experiment [5], in [9], in experiment [13] and in experiment [14] was “inactive” each time. Further, the compound was classed as inactive in experiment [2], in experiment [3], in experiment [4], in experiment [6], in [7] and in experiment [8]. Also, the compound was called inactive in [10], in experiment [11], in [12], in experiment [15] and in experiment [16].

Consider `CC/C=C\CCOC(=O)c1ccccc1O`, for which the Potency in experiment [1] is 15.4 µM (active). The compound was called inactive in experiment [2], in experiment [3], in experiment [17], in experiment [6], in [7] and in experiment [8]. The outcome in [10], in experiment [11], in experiment [12], in [15] and in [16] was inactive. For the same compound, the Potency result in [5], in experiment [18], in experiment [19], in [13] and in experiment [14] was “inactive” throughout.

Consider `c1ccc2c(CC3=NCCN3)cccc2c1`, for which the Potency result in [1], in experiment [5] and in experiment [14] was “inactive” throughout. Further, the result in experiment [2], in experiment [3], in experiment [4], in [6], in experiment [7] and in experiment [8] was inactive. Further, the call in experiment [10], in [12], in [15] and in experiment [16] was inactive.

For the compound `C[C@@H](O)C(=O)O`, the Potency result in [1], in [5], in experiment [9] and in experiment [14] was “inactive” each time. The call in [2], in [3], in experiment [17], in experiment [6], in experiment [7] and in [8] was inactive. The compound was classed as inactive in experiment [10], in [11] and in [15].

For `O=C[O][Al]([O]C=O)[O]C=O`, the Potency entry in experiment [1], in experiment [5], in experiment [13] and in experiment [14] was “inactive” in each case. Besides, the compound was classed as inactive in experiment [2], in experiment [6], in experiment [8] and in experiment [11].

Consider `OC1(c2ccc(Cl)cc2)CCNCC1`, for which the compound was classed as inactive in experiment [2], in [3], in experiment [17], in experiment [4], in [6] and in [7]. Besides, the outcome in experiment [20], in experiment [8], in experiment [10], in experiment [11], in experiment [12] and in experiment [15] was inactive. In addition, the Potency entry in [5], in [18], in experiment [19], in experiment [13] and in experiment [14] was “inactive” throughout.

Turning to `Cc1c(N)cccc1Cl`, the Potency entry in experiment [1], in [19] and in [9] was “inactive” in each case. Further, the call in [2], in [17], in experiment [6], in experiment [8], in experiment [10] and in experiment [11] was inactive. Besides, in experiment [12], the result was inactive.

In the case of `CO/N=C(/C(=O)N[C@@H]1C(=O)N2C(C(=O)[O-])=C(C[n+]3ccn4ncccc43)CS[C@H]12)c1nsc(N)n1`, the Potency entry in experiment [1], in [5], in experiment [18], in experiment [19], in experiment [9] and in experiment [13] was “inactive” each time. The Potency result in experiment [14] is “inactive”. The call in [2], in experiment [17], in experiment [4], in experiment [6], in experiment [7] and in experiment [8] was inactive. For the same compound, the outcome in experiment [10], in experiment [11] and in experiment [16] was inactive.

With `CC(C)Nc1ccccc1`, the Potency entry in experiment [1], in [5], in experiment [18], in [19], in experiment [9] and in [13] was “inactive” each time. In addition, the Potency entry in [14] is “inactive”. For the same compound, the compound was classed as inactive in experiment [2], in experiment [6], in experiment [7], in experiment [8], in [10] and in experiment [11]. The outcome in [12] and in experiment [16] was inactive.

The values above are taken from PubChem BioAssay (Tox21).
